High-throughput results deposited in PubChem by The Scripps Research Institute Molecular Screening Center.
The list is not random: actives were taken first. Their share in the collection is about 1.8%.
PME-1 primary = blocks human protein phosphatase methylesterase 1; Q9Y570; inhibition, % at 5.9 µM; actives 0.53% (n = 320,000); recombinant PME-1, FP-Rh probe fluorescence polarization; AID 2130;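 active = inhibition above the campaign mean of all compounds plus 3 SD, cut at about 26% in these data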;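 note: competitive labeling of PME-1 active site by serine hydrolase directed probe; 0% = PME-1 with DMSO and 100% = wells lacking PME-1 enzyme; inhibitors block probe labeling so polarization falls and inhibition rises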
Target sequence (Q9Y570 whole entry, looked up): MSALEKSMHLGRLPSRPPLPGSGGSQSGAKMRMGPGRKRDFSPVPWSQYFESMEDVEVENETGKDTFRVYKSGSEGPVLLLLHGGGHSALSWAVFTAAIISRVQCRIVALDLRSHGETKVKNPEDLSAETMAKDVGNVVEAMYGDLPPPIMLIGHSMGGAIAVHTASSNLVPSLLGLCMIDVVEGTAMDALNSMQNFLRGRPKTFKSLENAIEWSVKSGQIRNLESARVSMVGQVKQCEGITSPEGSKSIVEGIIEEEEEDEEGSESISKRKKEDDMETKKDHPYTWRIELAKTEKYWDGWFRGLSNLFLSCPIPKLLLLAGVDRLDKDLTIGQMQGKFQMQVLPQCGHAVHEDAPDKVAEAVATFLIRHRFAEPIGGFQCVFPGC
LYPLA2 inh = LYPLA2 (human) inhibition in PME1 counter-screen; O95372; recombinant LYPLA2, FP-Rh probe fluorescence polarization; inhibition, % at 5.9 µM; actives 0.38% (n = 320,000);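 active = inhibition above the screen-wide mean plus 3 SD, limit set per campaign, cut at about 26% in these data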;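 note: 0% = LYPLA2 with DMSO and 100% = wells lacking LYPLA2 enzyme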
GSTO1 inh = GSTO1 inhibition, counter-screen for RBBP9 inhibitors; recombinant GSTO1, activity-based probe fluorescence polarization; AID 1974; P78417; actives 1.1% (n = 300,000); inhibition, % at 5.96 µM;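 active = inhibition above the campaign mean inhibition plus 3 SD, cut at about 35% in these data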;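 note: 0% = GSTO1-1 with DMSO and 100% = wells lacking GSTO1-1 enzyme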
LYPLA1 inh = blocks human lysophospholipase 1, a PME1 counter-screen | recombinant LYPLA1, FP-Rh probe fluorescence polarization | inhibition, % at 5.9 µM | actives 0.16% (n = 320,000);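 active = inhibition above the mean of all tested compounds plus 3 SD, set per campaign, cut at about 14% in these data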;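 note: inhibitors block serine hydrolase probe labeling of LYPLA1 so polarization falls; 0% = enzyme with DMSO and 100% = wells lacking LYPLA1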
Target sequence (O75608 whole entry, looked up): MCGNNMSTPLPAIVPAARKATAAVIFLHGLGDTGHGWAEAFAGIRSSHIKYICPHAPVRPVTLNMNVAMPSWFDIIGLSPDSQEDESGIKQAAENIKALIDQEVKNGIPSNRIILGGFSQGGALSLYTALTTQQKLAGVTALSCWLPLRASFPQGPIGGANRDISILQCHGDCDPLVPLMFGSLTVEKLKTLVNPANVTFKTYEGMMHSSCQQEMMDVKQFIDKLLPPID
Fam108B counter = Fam108B inhibition, counter-screen for RBBP9 inhibitors. recombinant Fam108B, FP-Rh probe fluorescence polarization. inhibition, % at 9.51 µM. actives 0.33% (n = 300,000). AID 1947;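 active = inhibition above the screen mean inhibition plus 3 SD, computed separately per campaign, cut at about 18% in these data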;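 note: inhibitors lower polarization as less probe binds the enzyme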
PAD4 inh = inhibitors of human PAD4; inhibition, % at 6.36 µM; AID 485272; Q9UM07; recombinant PAD4, RCA probe fluorescence polarization; actives 0.41% (n = 330,000);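 active = percent inhibition above a cutoff equal to the mean of all tested compounds plus 3 SD, cut at about 15% in these data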;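 note: 0% = PAD4 with RCA probe and DMSO and 100% = probe without PAD4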
PAD4 FP conf = PAD4 (human) inhibition, confirmed | shares compounds with PAD4 inh | inhibition, % at 6.36 µM | actives 28% (n = 1,200) | recombinant PAD4, RCA probe fluorescence polarization | AID 488796;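 active = mean inhibition across replicates above the hit cutoff set by the earlier primary screen, cut at about 15% in these data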;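 note: inhibitors block active-site labeling by the probe so polarization falls; 0% = PAD4 with probe and DMSO and 100% = probe without PAD4 enzyme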
* hit, by the source's call; x = not tested or not shown; ! = a repeat was not active.

SMILES | PME-1 primary | LYPLA2 inh | GSTO1 inh | LYPLA1 inh | Fam108B counter | PAD4 inh | PAD4 FP conf
CC(=O)c1c(C)oc2ccc(N(C(C)=O)S(=O)(=O)c3cccc([N+](=O)[O-])c3)cc12 | 2.6 | -7.0 | -1.0 | 1.6 | 0.1 | 1.1 | x
COc1ccc(OC)c(S(=O)(=O)Oc2ccc(N)c3ccccc23)c1 | 8.5 | -6.4 | 35.0* | -5.3 | 3.0 | 21.4* | -9.8
Cc1cccc(C)c1NC(=O)CN1C(=O)S/C(=C\c2cccn2C)C1=O | 3.3 | -5.7 | 4.9 | -1.5 | -2.7 | -2.4 | x
C=CCNC(=O)CN(Cc1ccccc1)S(=O)(=O)c1ccccc1 | -0.8 | -1.0 | 6.7 | 0.9 | 1.8 | -2.1 | x
CCOC(=O)C1CCN(C2=C(NS(=O)(=O)c3ccc(Cl)cc3)C(=O)c3ccccc3C2=O)CC1 | 11.1 | 7.2 | 18.0 | 1.9 | 6.0 | -0.7 | x
CCSc1nc2ccccc2[nH]1 | -2.3 | -2.9 | -2.2 | -2.7 | -1.0 | 17.4*! | 5.9
O=C(Cn1sc2ccccc2c1=O)NC12CC3CC(CC(C3)C1)C2 | -0.8 | -0.1 | 1.6 | -5.6 | -2.8 | 16.4* | 29.8*
O=C(O)c1cccc(Nc2ccnc(Nc3cccc(C(=O)O)c3)n2)c1 | -7.4 | 2.8 | 24.3 | -1.7 | -1.7 | 1.0 | x
CCCOc1ccc(C(=O)CCCC(=O)c2ccc(OCCC)cc2)cc1 | 2.2 | 8.5 | 2.4 | 4.9 | 2.7 | -2.1 | x
O=C1NC(Cc2ccccc2)C(=O)N1Cc1cc([N+](=O)[O-])cc2c1OCOC2 (configuration not stated) | 7.7 | -0.2 | 7.6 | 2.8 | 11.5 | 1.9 | x
O=[N+]([O-])c1ccc(OCCOCCOc2ccc([N+](=O)[O-])cc2)cc1 | -1.0 | -1.9 | 3.7 | -2.7 | -0.9 | -0.6 | x
Cc1ccc2nc(/C(C#N)=C/c3cn[nH]c3-c3ccc(F)cc3)[nH]c2c1 | -23.1 | -20.9 | -30.6 | -21.7 | -0.9 | -8.2 | x
CC(=O)N1C(=O)c2cccc3cccc(c23)C(=O)N1C(C)=O | 7.6 | 2.0 | 2.2 | 0.7 | 1.6 | 1.8 | x
CC(O)[C@@]1(O)CC[C@H]2[C@@H]3CC[C@H]4C[C@@H](O)CC[C@]4(C)C3=CC[C@@]21C (some centres not stated) | 0.8 | 0.9 | 3.9 | -2.9 | -2.3 | -1.8 | x
O=C(COC(=O)c1ccc(S(=O)(=O)C(F)F)cc1)Nc1ccccc1C(=O)NC1CC1 | 5.8 | 9.0 | x | 3.3 | x | 14.8* | 4.5
O=C(CCS(=O)(=O)c1ccccc1Cl)NCCC1=CCCCC1 | 0.9 | 2.6 | 4.8 | 1.5 | -0.8 | -0.1 | x
O=C(O)c1cccc2c1C(=O)c1ccccc1C2=O | -3.0 | -1.6 | 1.7 | 1.2 | 2.2 | -1.7 | x
CCOC(=O)c1c(CSC(=N)N)n(C)c2cc(Br)c(OC(C)=O)cc12 | 1.7 | 0.2 | -23.5 | -2.7 | -1.8 | 38.2* | 44.0*
O=C1c2ccc3c4c(ccc(c24)C(=O)N1c1cccc(O)c1)C(=O)N(c1cccc(O)c1)C3=O | 1.7 | -1.9 | 33.8 | -5.0 | 12.8 | 17.6* | 37.6*
Cc1cc(SC#N)cc(C)c1NC(=O)CCl | -7.5 | -4.9 | 65.7* | 3.6 | -0.5 | 25.3* | 3.2
Cc1cc(C)c(S(=O)(=O)Nc2ccc(Cl)cn2)c(C)c1 | -4.8 | 6.9 | 3.6 | 2.5 | 2.1 | 21.4* | 1.1
COc1ccc2ccccc2c1/C=N/Nc1cccc(C(=O)O)c1 | 13.6 | 8.2 | 14.6 | 8.9 | 7.6 | 21.1* | 1.5
Cc1ccc(NCC(=O)c2ccccc2)cc1Cl | 0.1 | 4.4 | 3.9 | 5.6 | -1.6 | -6.4 | x
CNC(=S)N/N=C/c1cc(Br)cc(Br)c1O | 13.0 | 4.8 | 10.5 | 4.1 | 15.9 | -3.1 | x
O=C(C1CCN(S(=O)(=O)c2ccccc2)CC1)N1CCN(c2ccccc2)CC1 | 20.6 | 10.2 | 4.9 | 1.3 | 4.6 | -1.9 | x
SMILES | PME-1 primary | LYPLA2 inh | GSTO1 inh | LYPLA1 inh | Fam108B counter | PAD4 inh | PAD4 FP conf
O=C(COc1ccc(Cl)cc1)Nc1ccc(NC(=O)c2ccco2)cc1 | -4.7 | 1.8 | 3.2 | 3.9 | -2.8 | 26.7* | -1.8
CN1CCN(C(=O)C2CCC(=O)N(Cc3cccc(C(F)(F)F)c3)C2)CC1 (configuration not stated) | 7.7 | -3.0 | 0.6 | -2.1 | 0.1 | 1.0 | x
CCOc1c(Cl)cc(/C=C/C(=O)N(CC)CC(=O)NCc2cccs2)cc1OC | 3.8 | -5.4 | 4.4 | -4.2 | 0.8 | -1.9 | x
CC1=NN(c2ccc(C)cc2C)C(=O)C1C(c1cccc(O)c1)C1C(=O)N(c2ccc(C)cc2C)N=C1C (configuration not stated) | -9.0 | 0.4 | 55.0* | 0.5 | 1.7 | 39.8* | -1.4
Cc1cccc(C(=O)NNC2=C(C(=O)C(F)(F)F)CCC2)c1O | -8.0 | -8.5 | -0.7 | -4.2 | 8.2 | -0.4 | x
CCN1C=C(Cc2ccc(OC)cc2)C2=C(C1)C(c1ccc(OC)cc1)C(C#N)=C(N)O2 (configuration not stated) | -7.6 | -0.2 | 2.9 | 2.4 | -3.5 | 41.7* | 3.5
CCCC(=O)N(c1ccc2oc(=O)sc2c1)S(=O)(=O)c1cccs1 | -2.2 | -5.1 | 15.4 | -1.7 | 0.9 | 15.7* | 17.8*
Cc1ccc(S(=O)(=O)Nc2cc(C)c(O)cc2C)cc1 | 4.4 | 0.1 | 10.2 | -0.9 | 5.9 | 1.9 | x
CCOC(=O)Cc1nnc(NC(=O)CSc2nnc3c(n2)[nH]c2ccccc23)s1 | -18.3 | -1.5 | 10.9 | -3.8 | -7.7 | 21.6* | 4.8
Cc1ccc(/C=N/Nc2nncn2N)cc1 | 4.6 | 2.4 | 16.3 | -0.7 | 3.1 | 46.4* | 1.4
Cc1ccc(Nc2ccc(C(N)=O)cc2[N+](=O)[O-])cc1C | 10.6 | 19.1 | 4.2 | 10.2 | 2.7 | 1.5 | x
Cc1sc2ccc3sccc3c2[n+]1C | -8.0 | 2.1 | 3.8 | -2.0 | -2.3 | 17.2* | 14.2
CNc1ccccc(-c2ccc3ccccc3n2)c1=O | 0.4 | -3.1 | 22.9 | -4.0 | 13.1 | 20.5* | 6.7
COc1ccc(OC)c(C2NC(=O)c3sc(=S)n(-c4ccccc4)c3N2)c1 (configuration not stated) | 9.8 | 3.9 | 5.1 | -3.5 | 2.3 | 22.2* | 35.2*
Cn1c(NCCc2ccccc2)cc(=O)n(C)c1=O | 2.9 | 2.3 | -1.6 | -1.6 | 7.6 | -0.3 | x
O=Cc1ccccc1-n1cccn1 | -5.7 | -1.7 | 1.4 | 0.5 | 2.0 | -8.8 | x
CCN(c1ccccc1)S(=O)(=O)c1ccc(C(=O)NNC(=O)c2ccccc2F)cc1 | 4.9 | -4.8 | x | -4.6 | x | 15.6* | 2.0
C=CCC(CC=C)(NC(=O)c1ccccc1)c1ccccc1 | -0.4 | 6.6 | 7.5 | -0.6 | 2.1 | -1.4 | x
COc1ccccc1-c1nnc(SCC(=O)NC2CC2)n1C | 2.2 | 6.2 | x | 1.3 | x | -6.5 | x
COc1ccc(N2C(=O)c3ccccc3C2O)cc1 (configuration not stated) | 3.6 | 0.7 | 3.7 | 4.1 | 9.7 | 1.1 | x
